Screening data (PubChem BioAssay)
This is a sample that favours compounds with a hit; in the whole collection about 1.9% have one here.
HTT cytoprotect – cytoprotection in Huntington HTT-Q103 PC12 cell model | PC12 HTT-Q103 induced, cytoprotection, ATP luminescence, 40 h | 230,000 compounds, 0.14% hits | Potency, µM (highest dose often 56.4 µM), inactives show cytoprotection (ATP increase), hits mostly activators | AID 1471; further: % of control where 0% means no effect; nearly all actives have a fitted effect of over 45% in size
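Compounds added alongside 100 nM tebufenozide, which induces toxic Q103 huntingtin exon 1-GFP in stable PC12 cells; surviving cells quantified by luminescent ATP measurement. Medium: phenol red-free DMEM, 5% equine and 5% calf serum.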
HttQ103 aggreg – inhibitors of mutant huntingtin aggregate formation in PC12 cells | PC12 HttQ103-GFP aggregates, Acumen cytometry, 40 h | Potency, µM (doses to about 46.1 µM), for the others: at the top dose activity change, negative = inhibition, actives largely listed as inhibitors | 220,000 compounds, 1.1% hits | AID 1688; further: on the % scale 0 is the no-effect control and ±100 the full control effect; nearly all actives have a fitted effect of over 60% in size
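Read-out: GFP aggregate count by laser scanning cytometer (488 nm excitation, 500-530 nm emission, 1–25 µm objects >6 SD above background). Cells: PC12, inducible HTTex1-Q103-GFP, 100 nM tebufenozide; compounds titrated.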
IMPase Li cell – cell-permeable IMPase inhibitors with lithium potentiation; CHO-M1 cells, IP1 TR-FRET (IP-One), carbachol + lithium; Potency, µM (top dose mostly 59.4 µM), for the others: at the top dose activity, negative = IMPase inhibition, most hits filed as inhibitors; 210,000 compounds, 0.35% hits;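 further: IP1 builds up when IMPase is blocked and the TR-FRET signal falls; plate controls were basal vehicle for no effect and high inhibitor control for full effect; nearly all actives have a fitted effect of over 50% in size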
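CHO cells stably expressing M1 receptor (2000/well, cultured 16–30 h) treated 30 min at 37C with compound plus low lithium. Cytosolic IP1 by TR-FRET (665/620 ratio and 620 channel) after 10 min lysis; AC50 by Hill fit.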
ERK EGF block – EGF-driven ERK pathway inhibition | HEK293-V1b, EGF-stimulated phospho-ERK AlphaScreen | Potency, µM (top dose mostly 11.5 µM), for the others: at the highest dose activity change, negative = inhibition, actives largely listed as inhibitors | 130,000 compounds, 0.41% hits;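 further: plate controls were stimulated vehicle wells for no effect and unstimulated vehicle basal for full effect; nearly all actives have a fitted effect of over 55% in size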
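HEK293 cells stably expressing V1b receptor, serum-reduced (1% FBS) overnight, got compound for 30 min at 37C, then 25 nM EGF for 5 min. Lysate phospho-ERK read by AlphaScreen SureFire; AC50 from Hill fits.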
NPSR antagonist – neuropeptide S receptor (human) antagonism, cAMP; CHO-NPSR cells, cAMP TR-FRET, antagonist mode; Potency, µM (top dose mostly 38.3 µM), without a hit: at the top dose activity change, negative = inhibition, actives largely listed as inhibitors; 220,000 compounds, 1% hits; AID 1461; further: on the % scale 0 is the no-effect control and ±100 the full control effect; nearly all actives have a fitted effect of over 50% in size
Target sequence (Q6W5P4 whole entry, looked up): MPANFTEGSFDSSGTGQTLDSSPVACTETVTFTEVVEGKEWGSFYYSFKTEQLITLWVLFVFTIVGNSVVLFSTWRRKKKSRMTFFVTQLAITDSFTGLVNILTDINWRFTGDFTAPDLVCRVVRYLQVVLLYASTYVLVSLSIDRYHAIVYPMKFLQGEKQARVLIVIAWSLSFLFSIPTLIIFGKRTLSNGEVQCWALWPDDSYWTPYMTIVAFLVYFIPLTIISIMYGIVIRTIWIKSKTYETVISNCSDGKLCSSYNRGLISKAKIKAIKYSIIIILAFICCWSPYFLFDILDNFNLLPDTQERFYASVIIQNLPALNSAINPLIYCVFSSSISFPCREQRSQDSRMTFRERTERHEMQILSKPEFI
Numbers without * were called inactive; ? = inconclusive; . = no result shown; [ ] = remark or other dose. The call rests on the fitted dose curve; in most records, active means well fitted curve in the direction sought with a large enough effect; inconclusive means small, poorly fitted or top-dose-only effect, or another doubt; inactive means no such curve, though single readings can be large; an effect the other way counts as inactive or inconclusive. Potency means the concentration at half of the fitted maximal effect.

SMILES	HTT cytoprotect	HttQ103 aggreg	IMPase Li cell	ERK EGF block	NPSR antagonist
CS(=O)(=O)N(CC(=O)Nc1cc(Cl)ccc1Cl)c1ccccc1Cl	11%	25%[9.22 µM]	-5%[38.3 µM]	.	-23%[46.1 µM]
Cc1sc(NC(=O)CCl)c(C(=O)c2ccccc2)c1C	-57%[10 µM]	?	65%[38.3 µM]	.	7.9µM*
CC(C)=CCC1=C(O)[C@](O)(CC=C(C)C)C(=O)C(C(=O)CC(C)C)=C1O	-10%	.	-3%	-1%	.
C[C@H]1[C@H](C)CC[C@@]2(C(=O)O)CC[C@]3(C)C(=CC[C@@H]4[C@@]5(C)CC[C@H](O)C(C)(C)[C@@H]5CC[C@@]43C)[C@@H]12	6%	.	.	.	.
COc1ccc(O[C@H]2C=C[C@@H](c3ccccc3)O[C@H]2CO/N=C2/[C@H]3O[C@@H]3[C@@H](O)[C@H]3[C@H]2CCn2c(=O)n(-c4ccccc4)c(=O)n23)cc1	-59%[10 µM]	.	.	.	.
Cn1c(-[n+]2c(-c3ccccc3)cc(-c3ccccc3)cc2-c2ccccc2)nc2c([N+](=O)[O-])cccc21	.	?	13%	-7%	7.9µM*
Cc1ccc(NC2=C/C(=N\S(=O)(=O)c3cccs3)c3ccccc3C2=O)c(C)c1	-94%[10 µM]	2.2µM*	28%	13µM*	4µM*
CC(C)(O)C(=O)O	-13%	.	-15%	.	.
COCCNc1ncnc2ccc(-c3ccccc3OC)cc12	-96%	.	12%	.	.
Brc1cc(Br)c2ncnc(N3CCCCC3)c2c1	-8%[0.074 µM]	11µM*	13µM*	.	7.9µM*
CCCCCCCCCCCCCCCC(=O)OCC(O)C1OC(=O)C(O)=C1O (centres undefined)	-61%	.	0%	.	.
Cc1cccc(NC(=O)CSc2nc(C)c(CC(=O)c3ccc(Br)cc3)c(C)c2C#N)c1C	4%	-4%	?	.	6.3µM*
CN(c1ccc(OCC(=O)OCC(=O)Nc2ccccc2)cc1)S(=O)(=O)c1cccs1	-80%[1.9 µM]	1.3µM*	-4%	10%	23%
COc1cc(SSc2cc(OC)cc([N+](=O)[O-])c2N)c(N)c([N+](=O)[O-])c1	-4%[10 µM]	-20%[9.22 µM]	.	?	3.2µM*
N=C1/C(=C/c2cccn2Cc2ccc(F)cc2)C(=O)N=C2SC=CN12	-15%	0.014µM*	2%	-6%	7%
CCCCC[C@H](O)/C=C/[C@@H]1[C@@H](C/C=C\CCCC(=O)O)[C@H](O)C[C@H]1O	?	.	3%	-4%	.
CCCCCSc1nnc(-c2ccccc2N)c(=O)[nH]1	.	2%	-3%	7%	0%
CC(C)Nc1ncnc2ccc(Br)cc12	.	6.3µM*	-10%	-5%	11%
CC(=O)[C@]1(O)CC[C@@H]2[C@H]3C[C@@H](C)C4=CC(=O)CC[C@@]4(C)[C@H]3[C@@H](O)C[C@]21C	1%[10 µM]	.	.	.	.
CCCCN(C)S(=O)(=O)c1ccc(C(=O)N(CCN(C)C)c2nc3ccc(C)cc3s2)cc1	-4%[10 µM]	12%	3%	-24%	?
O=C1c2ccccc2-c2onc3ccc(N4CCCC4)c1c23	-77%	-5%	68%	?	13µM*
Cc1ccc(CNC(=O)[C@@H]2C[C@H]2[C@@H](NP(=O)(c2ccccc2)c2ccccc2)c2ccccc2)o1	-37%	.	-1%	-1%	.
CCCCOC(=O)NS(=O)(=O)c1sc(CC(C)C)cc1-c1ccc(Cn2c(CC)nc3c(C)cc(C)nc32)cc1	1%[1.9 µM]	.	11%	-6%	13µM*
c1csc(Cc2nn3c(-c4ccncc4)nnc3s2)c1	-17%	10µM*	-6%[38.3 µM]	.	-16%[46.1 µM]
CC(C)(C)C(=O)N1CCN(c2ccc([N+](=O)[O-])cc2-n2cccc2)CC1	-12%[10 µM]	-15%[9.22 µM]	.	-4%[57.5 µM]	-58%
SMILES	HTT cytoprotect	HttQ103 aggreg	IMPase Li cell	ERK EGF block	NPSR antagonist
c1ccc(SCCSc2ccccc2)cc1	-23%	.	-4%	.	.
O=C(O)c1cccc(SSc2cccc(C(=O)O)c2)c1	-3%[10 µM]	.	5%	.	.
N#CC(=C1CCCC1)c1nc(-c2ccccc2)cs1	-53%	-3%	-11%[38.3 µM]	.	-17%[46.1 µM]
Cc1cc(OCC(C)C)ccc1/C(O)=C1/C(=O)C(=O)N(Cc2cccnc2)C1c1ccncc1 (centres undefined)	6%[10 µM]	-8%	4.5µM*	-1%	?
CC1CC(C)C[N+](=C2C=C(N3CCCC3)CC(C)(C)C2)C1 (centres undefined)	-58%[10 µM]	?	23%	4%	14%
CC(C)c1ccc(N2C=Nc3ccc(C(C)C)cc3C2)cc1	0%[10 µM]	32%[9.22 µM]	.	-1%[57.5 µM]	7.9µM*
O=C(Nc1ccc(Cl)cc1)/C(=C/c1ccc([N+](=O)[O-])cc1)c1nc2ccccc2s1	-197%	7.1µM*	9%	-6%	-46%
CCOc1cc2[nH]c(=S)n(CCCOC)c(=O)c2cc1OCC	?	4µM*	17%[38.3 µM]	.	-4%[46.1 µM]
CCOC(=O)c1sc(NC(=O)CSc2nc(C)cc(-c3ccccc3)n2)c(C#N)c1C	13%[10 µM]	11%	-5%	.	-21%[46.1 µM]
COC(=O)c1cc(=O)nc2sccn12	-6%	2%[9.22 µM]	-8%[38.3 µM]	.	-1%[46.1 µM]
CCCCc1nc2c(c3c1CC(C)OC3)CN(CCOc1ccccc1)CC2 (centres undefined)	-11%[10 µM]	.	.	.	.
COc1ccc(C(=O)Nc2cccc(C)c2)cc1S(=O)(=O)N1CCOCC1	-11%	-3%	35%[38.3 µM]	.	-8%[46.1 µM]
Cc1ccccc1C1CC(=O)Oc2ccc(O)cc21 (centres undefined)	14%[96.6 µM]	.	1%	.	.
Cc1ccc(NC(=O)CSc2nnc(-c3ccccn3)n2C)cc1	-16%	2.8µM*	17%[38.3 µM]	.	-10%[46.1 µM]
CC(=O)c1c(O)c2ccccc2n(C(C)C)c1=O	-31%	13µM*	-5%	0%	26%
Cc1c2oc3c(C)ccc(C(=O)N[C@@H]4C(=O)N[C@H](C(C)C)C(=O)N5CCC[C@H]5C(=O)N(C)CC(=O)N(C)[C@@H](C(C)C)C(=O)O[C@@H]4C)c3nc-2c(C(=O)N[C@@H]2C(=O)N[C@H](C(C)C)C(=O)N3CCC[C@H]3C(=O)N(C)CC(=O)N(C)[C@@H](C(C)C)C(=O)O[C@@H]2C)c(N)c1=O	-46%	0.032µM*	4%	.	.
CCn1c2ccccc2c2nnc(SCC(=O)Nc3c(C)n(C)n(-c4ccccc4)c3=O)nc21	-9%	12%	-9%[38.3 µM]	.	9%[46.1 µM]
COc1cccc(-c2noc(N)c2C#N)c1	-11%	11µM*	17%[38.3 µM]	.	1%[46.1 µM]
COc1ccc(C(Cl)=C(c2ccc(OC)cc2)c2ccc(OC)cc2)cc1	-27%	-1%	8%	-8%	7.9µM*
COC(=O)c1sc(NC(=O)COc2c(C)cccc2C)nc1C	11%[10 µM]	-6%[9.22 µM]	18%	6%	-40%
Clc1ccc(N2CCN(c3ncnc4c3oc3ccccc34)CC2)cc1	28%	15%	10µM*	.	-5%[46.1 µM]
CC[C@@H](c1ccccc1)n1c(=O)n2n(c1=O)[C@H]1[C@H](O)[C@H]3O[C@@H]3/C(=N/OC[C@@H](O)COCc3ccco3)[C@@H]1CC2	-8%[10 µM]	.	.	.	.
CCCC[C@@H](NC(=O)[C@@H](Cc1cn(C(=O)OC)c2ccccc12)NC(=O)[C@H](CC(C)(C)C)NC(=O)N1[C@H](C)CCC[C@@H]1C)C(=O)O	16%	.	2%	.	.
CC1=NN(c2ccccc2)C(=O)/C1=C/C=C/c1ccccc1	.	?	12%	16µM*	-49%
Cc1ccccc1NS(=O)(=O)c1cc(C(=O)NCc2ccco2)ccc1C	-30%	-1%	20%[38.3 µM]	.	-16%[46.1 µM]
CC(=O)N[C@@H](CSC/C=C(\C)CC/C=C(\C)CCC=C(C)C)C(=O)O	-6%	.	-12%	7%	.
